Measurements published in PubChem BioAssay AID1851 (National Center for Advancing Translational Sciences (NCATS), 2009).
Where “and” joins values, the source holds several entries; their conditions need not be identical. Identical values can stand only once. In all, about 16,000 compounds went through this assay and about 5,700 (36%) were called active. Inconclusive results (about 24%) are left out. Calls come from the whole dose curve; as a rule, active = well fitted curve in the direction sought with a large enough effect; inconclusive = small, poorly fitted or top-dose-only effect, or effect the other way; inactive = no such curve, though single readings can be large or run the other way. The list shows a part of the results.

Molecular target: Cytochrome P450 1A2 (Homo sapiens) (UniProt P05177)
Sequence (P05177 whole entry, looked up): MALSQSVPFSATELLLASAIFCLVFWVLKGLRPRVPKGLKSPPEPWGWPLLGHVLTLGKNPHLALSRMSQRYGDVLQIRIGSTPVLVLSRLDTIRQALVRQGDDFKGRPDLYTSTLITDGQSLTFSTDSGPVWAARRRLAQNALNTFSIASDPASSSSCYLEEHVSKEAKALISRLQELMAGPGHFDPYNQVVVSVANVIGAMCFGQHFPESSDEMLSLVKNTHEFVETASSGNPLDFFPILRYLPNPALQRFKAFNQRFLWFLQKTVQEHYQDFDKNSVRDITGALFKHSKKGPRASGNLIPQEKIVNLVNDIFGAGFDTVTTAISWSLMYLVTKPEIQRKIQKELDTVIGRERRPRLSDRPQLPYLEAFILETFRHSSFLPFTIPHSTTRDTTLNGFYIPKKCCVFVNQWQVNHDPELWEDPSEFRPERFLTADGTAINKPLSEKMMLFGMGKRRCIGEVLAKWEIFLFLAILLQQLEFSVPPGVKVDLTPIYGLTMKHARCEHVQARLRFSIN
Assay: Cytochrome panel assay with activity outcomes
Settings: recombinant CYP, pro-luciferin dealkylation, luminescence, p450-cyp1a2; series mostly up to 57.1 µM; activity, negative = inhibition: at the top concentration
% is set by controls: 0 for no effect and ±100 for the full control effect.

activity, negative = inhibition, inactive:
CCOc1ccc(/C=C/C2=Cc3c(sc(NC(=O)CSc4n[nH]c(N)n4)c3C#N)C(C)(C)C2)cc1 -14.8%
CCN(CC)c1ccc(NC(=O)c2cnn(CC)c2)cc1 -3.68%
COc1ccc(NC(=O)N2CC3(CCN(C(=O)c4csnn4)CC3)C2)cc1 2.39%
CCOc1ccc(-n2c(SCC(=O)Nc3ccc(OC)cc3)nc3c(c2=O)SCC3)cc1 -13.7%
COc1ccc(-c2cnnc(CCCn3ccnc3-c3ccccc3)n2)cc1 -12.1% [at 11.4 µM]
CO[C@@H]1/C=C\O[C@]2(C)Oc3c(C)c(O)c4c(O)c(cc(O)c4c3C2=O)NC(=O)/C(C)=C\C=C/[C@H](C)[C@@H](O)[C@H](C)[C@H](O)[C@H](C)[C@H](OC(C)=O)[C@@H]1C -9.97% [at 11.4 µM]
COC(=O)CNC(=O)CN1C(=O)N(c2ccccc2)C(N(O)C(=O)Nc2ccccc2)C1(C)C (centres undefined) -12.4%
COc1c(O)cc2c(c1O)[C@@H]1O[C@@H](CO)[C@@H](O)[C@@H](O)[C@@H]1OC2=O -3.97% [at 25.6 µM]
O=C(Nc1cccc(F)c1)N1CCC2(CCNCC2)CC1 11.5%
CC(C)CCNC1=NCCCCC1 11.4%
O=C(O)CCC(=O)c1ccc(Cl)cc1 -17.8% [at 11.4 µM]
CC(C)NC(=O)CSc1nnc(C2CC2)n1-c1ccccc1 -6.62%
CN(C)Cc1cc(O)c(O)c(CN(C)C)c1 -8.6% [at 11.4 µM]
O=C1CCC[C@@H](C(C(=O)OCc2ccccc2)C(=O)OCc2ccccc2)C1 -9.68% [at 11.4 µM]
COC(=O)\C(C(C)=O)=C(/C=C/C=C/C=C/N(C)C)N(C)C -20.9%
C=CC[C@@H]1C=C[C@@H](O/N=C(/C)CCC(=O)OC[C@@H]2O[C@H](C#Cc3ccccc3)C=C[C@@H]2Oc2ccc(C)cc2)[C@@H](CO)O1 4% [at 11.4 µM]
Cc1ccc(S(=O)(=O)N[C@@H](CCc2ccccc2)CC(=O)C(C)(C)C)cc1 2.3% [at 11.4 µM]
COC(=O)C1CCN(c2cc(=O)n(C3CCCCC3)c(=O)[nH]2)CC1 -5.49%
Cc1ccc(C)c(C(=N)c2ccccc2Cc2ccccc2)c1 -6.82% [at 2.29 µM]
Cc1ccc(-n2c(SCc3ccc([N+](=O)[O-])cc3)nc3ccccc3c2=O)cc1 0.364%
COc1ccc(Cc2nnc(NC(=O)c3ccc(Cl)c([N+](=O)[O-])c3)s2)cc1 9.74%
O=C(CN1CCCCC1)Nc1nnc(-c2ccc([N+](=O)[O-])cc2)s1 -14.5%
CCCn1nc(C(=O)NCC(C)(C)N2CCOCC2)c2ccccc2c1=O -25.2%
COc1ccc2nc(C)cc(SCC(=O)Nc3c(C)cc(C)cc3C)c2c1 -12.6%
CC(C)C(=O)Nc1ccc(NC(=O)c2cccnc2)cn1 -6.09%
CC(C)(C)NS(=O)(=O)c1ccc(NS(=O)(=O)c2ccc(F)cc2)cc1 8.66%
COc1ccc(C2Nc3ccccc3C(=O)N2Cc2ccco2)cc1COc1ccc([N+](=O)[O-])cc1 (centres undefined) -16.8%
CC(=O)Nc1ccc(C(=O)NNC(=O)CCc2ccccc2)cc1 -1.45%
CCCCN(CC)Cc1ccc(CNC(=O)Nc2ccc(OC)cc2OC)o1 -6.55%
O=S(=O)(C[C@H](O)C(Cl)(Cl)Cl)NNc1ccccc1 0.811% [at 2.29 µM]
CCOC(=S)SCC(=O)O -12.2% [at 11.4 µM]
C/C=C\C1=C(CO)[C@H](O)[C@H]2OC2[C@@H]1O (some centres undefined) -5.28% [at 11.4 µM]
CCCCCC(=O)Nc1cc2[nH]c(=O)cc(COC)c2cc1C -12.2%
C[C@@H](COc1ccc(/C=C\c2ccccc2)cc1)[N+](C)(C)C -18.1%
CN(C)CC/C=C1\c2ccccc2CSc2ccccc21 -6.68% [at 25.6 µM]
CCN(CC)C(=O)Cn1cc(/C=C(\C#N)C(=O)N2CCN(c3ccccc3)CC2)c2ccccc21 -12.4%
CCC(=O)c1ccc(OCC(O)CN2CCCCC2)cc1 (centres undefined) 9.96%
C/C(CCC(=O)OC[C@@H]1O[C@H](C#Cc2ccccc2)C=C[C@@H]1Oc1ccc(C)cc1)=N/O[C@@H](C)c1cc(-c2c(C)cc(C)cc2C)no1 -4.43% [at 11.4 µM]
ClC(Cl)(Cl)C(N1CCN(c2ccccc2)CC1)N1CCN(c2ccccc2)CC1 -14.9% [at 2.29 µM]
C[C@@]1(CCOCc2ccccc2)NC(=O)NC1=O -13.5% [at 11.4 µM]
C[N+](C)(C)CCO -2.79%
CC1CCN(c2ccc(S(=O)(=O)Nc3cc(C(=O)O)cc(C(=O)O)c3)cc2[N+](=O)[O-])CC1 -20.9%
O=C(Nc1ccc(-c2cc3ccccc3oc2=O)c(Cl)c1)c1cccnc1 13.8%
Cc1cc2cccc(C)c2nc1SCC(=O)N(C)c1nc(-c2ccccc2)cs1 -13.1%
CN(C)CCN(Cc1cccs1)c1ccccn1 -19.1%
CC(Oc1ccc(O)cc1)(P(=O)(O)O)P(=O)(O)O 8.37%
O=c1c2c(n3cnnc3n1-c1ccccc1)-c1ccccc1CC21CCCCC1 -10.4%
CCOc1ccc(N(CCC#N)S(=O)(=O)c2ccc(OC)cc2)cc1 2.01%
Cc1cccc(Nc2cc(Cl)nc(SCC(=O)O)n2)c1C 0.128%
CCc1nc(SCC(=O)NNC(=O)C2CCCCC2)c2ccccc2n1 1.59%
O=C(NCCc1ccccc1)C(=O)NCC1(c2ccccc2)CCCC1 6.35%
O=C(O)CCCCCn1c(SCC(=O)N2CCCC2)nc2ccsc2c1=O 15.6%

AC50, active:
CC(=O)Nc1c2c3c(cccc3n(C)c1=O)C(=O)c1ccccc1-2 2.51 µM
N#CCSc1nc(N)c(C#N)c(C2CCCCC2)c1C#N 10 µM
COc1ccccc1-c1cc(Nc2ccc(F)cc2)ncn1 2 µM
COCCNc1ncnc2ccc(-c3cccnc3)cc12 0.2 µM
CC1Cc2ccccc2N1C(=O)c1cc2c(=O)n3ccccc3nc2n1C (centres undefined) 3.16 µM
Cn1c(=NC(=O)CCl)sc2ccccc21 2.24 µM
C=CCSc1nc2c(sc3nc(C)cc(C)c32)c(=O)[nH]1 1.12 µM
CC1Cc2ccccc2N1C(=O)Cn1c(=O)cc(O)c2ccccc21 (centres undefined) 14.1 µM
CCOC(=O)CSc1cc(CS(=O)c2ccc(Cl)cc2)nc(-c2ccccc2)n1 (centres undefined) 10 µM
O=C(c1cnccn1)N1CCC2(CCCN(c3cccc(-c4ccccc4)c3)C2)CC1 20 µM
Cc1nnc(SCc2nc(N)nc(Nc3ccccc3)n2)s1 4.47 µM
O=C(Nc1cccc(OC(=O)c2ccco2)c1)c1ccco1 22.4 µM
CCOC(=O)c1nc2sc(C)c(C)c2c(=O)[nH]1 14.1 µM
CSc1nc2ccccc2cc1/C=C(\C#N)c1cccc(C)c1 3.55 µM
Cc1ccccc1-c1nccc(-n2ccnc2)n1 0.0794 µM
COc1ccc(CCN(C(=O)C(F)(F)F)C(C(=O)NC2CCCC2)c2cccs2)cc1 (centres undefined) 12.6 µM
Nc1c2c(nc3ccccc13)CCCC2 3.16 µM and 794 nM and 501 nM
N#Cc1ccc(Oc2nc(C(N)=O)cc(-c3ccccc3)n2)cc1 2 µM
CN(C)Cc1ccccc1-c1ccc2ncnc(N3CCOCC3)c2c1 15.8 µM
CNNCc1ccc(C(=O)NC(C)C)cc1 1.58 µM
Cc1ccc(O)c(-c2cc(C(F)(F)C(F)F)nc(-c3ccccc3)n2)c1 2.82 µM
Cn1cc(-c2nc3cnc(N4CCNCC4)nc3n(C3CC3)c2=O)c2ccccc21 12.6 µM
Cc1nc2cc(NC(=O)CSc3nc4c(C)cccc4cc3C#N)ccc2s1 2.82 µM
Cc1nn(C)c(Cl)c1NC(=O)OCc1ccc(Cl)cc1Cl 5.01 µM
COc1ccc(CNc2ncnc3ccc(-c4ccccc4C#N)cc23)c(OC)c1 6.31 µM
COc1cccc(-c2cc(NCc3ccccc3)ncn2)c1 2 µM
COc1ccc(C(=O)NCc2cn3ccccc3n2)cc1 10 µM
O=C(O)c1nn(-c2ccc(Cl)cc2)c2c1C(=O)c1ccccc1C2=O 0.251 µM
COCCn1c(=O)c(-c2ccccc2)nc2cnc(Oc3cccc(Cl)c3)nc21 1 µM
COC(=O)c1ccccc1N/C=C1\CCc2c(c(C)nn2-c2ccccn2)C1=O 6.31 µM
C#CCN(C)CCCOc1ccc(Cl)cc1Cl 631 nM and 158 nM
COc1ccc(CNc2nc(-c3cccc(NS(C)(=O)=O)c3)nc3ccccc23)c(OC)c1 15.8 µM
c1ccc(-c2cccc(N3CCC4(CCNCC4)CC3)c2)cc1 15.8 µM
CCn1c(C)c(/C=N/Nc2nc3ccccc3s2)c2ccccc21 2.51 µM
N#C/C(=C\c1ccc(O)c(O)c1)C(=O)NCCCc1ccccc1 12.6 µM
O=C(N/N=C/c1cccc(OCc2ccccc2)c1)c1cccs1 2.24 µM
CCOc1cc(/C=N/n2cnnc2)c(Br)cc1O 10 µM
O=C1NCCN1Cc1ccccc1F 3.55 µM
C=CCSc1nc(C)cc(/C=C\c2ccccc2)c1C#N 2.51 µM
Cc1cc(C)n(-c2nc(NC(C)C)nc(NC(C)C)n2)n1 10 µM
O=C(CSc1nc2ccccc2o1)Nc1nc2ccccc2s1 3.16 µM
c1cnc(N2CCN(Cc3ccc4c(c3)OCO4)CC2)nc1 6.31 µM and 3.16 µM and 2 µM
CCCCCC(=O)N1CCCC(c2nc(-c3ccc(OC)cc3)no2)C1 (centres undefined) 3.16 µM
Cc1cc([N+](=O)[O-])ccc1NCc1ccccc1 2.82 µM
CC(C)Sc1cc(N2CCOCC2)nc(-c2ccc(Cl)cc2)n1 5.62 µM
CNc1ncc(C(=O)c2ccccc2)s1 4.47 µM
CCOC(=O)Cn1c(=O)oc2cc(S(=O)(=O)NCCc3ccc(OCC)c(OCC)c3)ccc21 12.6 µM
